Assay results taken from PubChem BioAssay (NCATS).
Records with an inconclusive call do not appear. Active and inactive are the calls of the source. Unless noted, the call rests on the fitted dose curve; in most records, active means well fitted cell-killing curve with a large enough effect; inconclusive means small, poorly fitted or top-dose-only effect; inactive means flat fitted curve, though single readings scatter.

Assays:
[1] = target: Estrogen receptor (Homo sapiens) (UniProt P03372); assay: qHTS assay for small molecule agonists of estrogen receptor alpha signaling (AID 588514; calls by dose curve; further: nearly all actives have a fitted effect of over 70% in size)
Sequence of Estrogen receptor (Homo sapiens) (P03372 whole entry, looked up): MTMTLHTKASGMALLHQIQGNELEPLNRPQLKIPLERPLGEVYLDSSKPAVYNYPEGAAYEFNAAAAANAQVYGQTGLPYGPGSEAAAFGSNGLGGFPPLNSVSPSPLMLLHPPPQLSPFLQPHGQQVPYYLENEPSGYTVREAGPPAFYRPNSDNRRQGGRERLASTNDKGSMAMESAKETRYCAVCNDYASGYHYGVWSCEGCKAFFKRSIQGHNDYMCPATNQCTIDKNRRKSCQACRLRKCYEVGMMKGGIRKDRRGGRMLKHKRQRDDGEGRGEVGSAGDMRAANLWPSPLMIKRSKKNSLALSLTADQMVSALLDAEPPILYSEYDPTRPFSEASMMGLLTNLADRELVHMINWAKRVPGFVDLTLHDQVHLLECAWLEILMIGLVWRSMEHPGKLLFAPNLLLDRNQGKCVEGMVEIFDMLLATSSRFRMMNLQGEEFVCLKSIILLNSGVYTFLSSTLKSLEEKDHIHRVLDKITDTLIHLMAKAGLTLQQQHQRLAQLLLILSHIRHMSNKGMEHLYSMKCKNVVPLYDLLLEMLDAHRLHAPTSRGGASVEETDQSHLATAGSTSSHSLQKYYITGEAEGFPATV
Outline: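 Cells were plated at 5000/well, incubated 4 hrs at 37 C, dosed with compound titration series, incubated 18 hrs at 37 C, loaded with CCF4 dye for 2 hrs at RT, then fluorescence was read.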

[2] = Cell Viability - LYMP2-013 (AID 970); further: series mostly up to about 92 µM; nearly all actives have a fitted effect of over 55% in size
Outline: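 qHTS; 2500 lymphoblastoid cells/well; 5 hr 37 C settle; cpd 24 hr 37 C; CellTiter-Glo, 30 min RT; luminescence. AC50 = Hill fit.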

[3] = Cell Viability - LYMP2-017 (AID 972); further: series mostly up to about 92 µM; nearly all actives have a fitted effect of over 55% in size
Outline: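 2500 cells/well, 5 h 37 C; cpd 24 h 37 C in complete medium; CellTiter-Glo, 30 min RT; luminescence (ATP). AC50 via Hill fit, qHTS.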

[4] = Cell Viability - LYMP2-019 (AID 973); further: nearly all actives have a fitted effect of over 55% in size
Outline: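 Luminescent ATP read-out (CellTiter-Glo, 30 min room temperature) served as the viability measure after 24 hr treatment of lymphoblastoid cells at 37 C. Concentration-response data were fitted to the Hill equation for AC50.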

[5] = Cell Viability - LYMP2-021 (AID 974);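 further: compound exposure lasts 24 hours at 37 °C; nearly all actives have a fitted effect of over 55% in size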
Outline: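 Plate 2500 lymphoblastoid cells per well and incubate 5 hr at 37 C. Add compounds over a concentration range and incubate 24 hr at 37 C. Add CellTiter-Glo, wait 30 min at room temperature, read luminescence.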

[6] = Cell Viability - LYMP2-025 (AID 976); further: series mostly up to about 92 µM
Outline: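 Seed 2500 LYMP2-025 cells/well; 5 hr at 37 C; add compound; 24 hr at 37 C; add CellTiter-Glo; 30 min RT; read luminescence. AC50 from Hill-modelled concentration-response.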

[7] = Cell Viability - LYMP2-002 (AID 977); further: series mostly up to about 92 µM
Outline: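 Luminescent ATP readout (CellTiter-Glo, 30 min room temperature) after 24 h compound exposure at 37 C of a human lymphoblastoid line, 2500 cells/well. AC50 values derived by standard Hill fitting of qHTS concentration-response data.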

[8] = Cell Viability - LYMP2-006 (AID 978); further: series mostly up to about 92 µM; nearly all actives have a fitted effect of over 60% in size
Outline: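 Concentration-dependent loss of intracellular ATP in a human lymphoblastoid line after 24 hr treatment at 37 C was measured by CellTiter-Glo luminescence, with AC50 values obtained from standard Hill-equation modelling.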

[9] = Cell Viability - LYMP2-007 (AID 979);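 further: cells exposed to compound for 24 h before reading; nearly all actives have a fitted effect of over 60% in size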
Outline: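 Luminescent ATP signal (CellTiter-Glo) serves as the viability read-out after 24 hr compound treatment of lymphoblastoid cells in complete medium at 37 C. Concentration-response data were fitted to the Hill equation to give AC50 values.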

[10] = Cell Viability - LYMP2-008 (AID 980); further: nearly all actives have a fitted effect of over 60% in size
Outline: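 qHTS, human lymphoblastoid line, 2500 cells/well; 5 hr preincubation, 24 hr compound, 37 C. CellTiter-Glo ATP luminescence. AC50 via Hill equation. Tetraoctylammonium bromide positive control.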

[11] = Cell Viability - LYMP2-010 (AID 981); further: nearly all actives have a fitted effect of over 55% in size
Outline: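 Luminescent ATP signal (CellTiter-Glo) served as the viability read-out. Cells of the human lymphoblastoid line were treated with compound over a concentration range for 24 hours at 37 C, and AC50 values came from Hill-equation modeling.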

[12] = Cell Viability - LYMP2-012 (AID 982)
[13] = Cell Viability - LYMP2-014 (AID 983); further: series mostly up to about 92 µM; nearly all actives have a fitted effect of over 50% in size
Outline: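 Luminescent ATP signal (CellTiter-Glo, 30 min at room temperature) serves as the viability read-out after 24 hr compound exposure at 37 C. Cells were seeded at 2500 per well and settled 5 hr beforehand.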

[14] = Cell Viability - LYMP2-016 (AID 984); further: nearly all actives have a fitted effect of over 55% in size
Outline: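 Acute toxicity in a Coriell human lymphoblastoid line is scored as loss of intracellular ATP over 24 h of treatment in complete medium. CellTiter-Glo signal is fitted across concentrations with the Hill equation to give AC50.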

[15] = Cell Viability - LYMP2-018 (AID 985); further: nearly all actives have a fitted effect of over 50% in size
Outline: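 Luminescent ATP signal (CellTiter-Glo, read after 30 min at room temperature) reports viable cells after 24 hr compound treatment at 37 C. Concentration-response data were fitted to the standard Hill equation for AC50.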

[16] = Cell Viability - LYMP2-022 (AID 987); further: nearly all actives have a fitted effect of over 55% in size
Outline: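 qHTS: human lymphoblastoid cells 2500/well; 5 hr 37 C; cpd added; 24 hr 37 C; CellTiter-Glo, 30 min RT; luminescence. AC50 via Hill fit; tetraoctylammonium bromide positive ctrl.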

[17] = Cell Viability - LYMP2-024 (AID 988); further: nearly all actives have a fitted effect of over 60% in size
Outline: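 Steps: seed 2500 cells/well, 5 hr 37 C; add compound, 24 hr 37 C; add CellTiter-Glo, 30 min room temperature; read luminescence. AC50 derived by Hill modelling of concentration-dependent ATP loss.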

[18] = Cell Viability - LYMP2-026 (AID 989); further: nearly all actives have a fitted effect of over 50% in size
Outline: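 Luminescent ATP signal (CellTiter-Glo, 30 min room temperature) measures viable lymphoblastoid cells after 24 hr compound treatment at 37 C. Decreased ATP reflects acute toxicity; AC50 values come from Hill-equation modeling.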

[19] = Cell Viability - LYMP1-002 - Assay at 24 hr (AID 993)
Outline: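 Cells plated 2500/well, 5 hr 37 C; compounds added, 24 hr 37 C; CellTiter-Glo added, 30 min RT; luminescence read. Tetraoctylammonium bromide positive control. Hill-equation AC50.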

[20] = Cell Viability - LYMP1-002 - Assay at 40 hr (AID 994); further: nearly all actives have a fitted effect of over 60% in size
Outline: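 Luminescent ATP signal served as the viability readout, with decreases taken as toxicity. Cells were treated with compounds across a concentration range for 40 hours at 37 C, and AC50 values came from standard Hill modeling.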

Measured: Potency

C=CC(C)(CCC=C(C)C)OC(C)=O (centres undefined)
inactive: [1]

C=CC(=C)CCC=C(C)C
inactive: [2] | [3] | [4] | [5] | [6] | [7] | [8] | [9] | [10] | [11] | [12] | [13] | [14] | [15] | [16] | [17] | [18] | [19] | [20] | [1]

O=C(O)c1ccccc1
inactive: [2] | [3] | [4] | [5] | [6] | [7] | [8] | [9] | [10] | [11] | [12] | [13] | [14] | [15] | [16] | [17] | [18] | [19] | [20] | [1]

CCCCCCCCCCCCCC(=O)O
inactive: [2] | [3] | [4] | [5] | [6] | [7] | [8] | [9] | [10] | [11] | [12] | [13] | [14] | [15] | [16] | [17] | [18] | [19] | [20] | [1]

COc1ccc(/C=C/c2cc(OC)cc(=O)o2)cc1
inactive: [2] | [3] | [4] | [5] | [6] | [7] | [8] | [9] | [10] | [11] | [12] | [13] | [14] | [15] | [16] | [17] | [18] | [19] | [20] | [1]

COc1cc(/C=C/c2ccccc2)oc(=O)c1
inactive: [2] | [3] | [4] | [5] | [6] | [7] | [8] | [9] | [10] | [11] | [12] | [13] | [14] | [15] | [16] | [17] | [18] | [19] | [20]

CCCCCCCCCCCC(=O)O
inactive: [2] | [3] | [4] | [5] | [6] | [7] | [8] | [9] | [10] | [11] | [12] | [13] | [14] | [15] | [16] | [17] | [18] | [19] | [20]
